Screening results deposited in PubChem by National Center for Advancing Translational Sciences (NCATS).
HCMV antiviral = inhibitors of human cytomegalovirus | HFF cells, HCMV-luciferase reporter, 72 h; stronger effect = lower value | activity change, negative = inhibition, % at 57.5 µM | actives 4.5% (n = 410,000); in the data active means activity change below about -60%; inconclusive means no clear call, values can overlap the other calls; inactive means above about -39%
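After 16 h attachment at 37C, HFF cells received test compound and HCMV-luciferase (1 PFU/cell); reporter luminescence read 72 h later, data normalized against buffer-only and known inhibitor Salinomycin.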
LASV entry inh = Lassa virus entry inhibition; Lassa virus pseudotype entry inhibition, cell reporter; actives 1.2% (n = 300,000); Potency, µM (titrated, usually from 37.9 µM), inactives show at the top dose activity change, negative = inhibition, most hits filed as inhibitors; calls by dose curve; tested in HEK293 cells; further: potency means the concentration at half of the fitted maximal effect; nearly all actives have a fitted effect of over 50% in size
Vaccinia mCherry = vaccinia inhibition (mCherry reporter). AID 720579. Vaccinia virus mCherry reporter infection, fluorescence. actives 0.63% (n = 310,000). Potency, µM (highest dose often 36.5 µM), for the others: at the top dose activity change, negative = inhibition, most hits filed as inhibitors; calls by dose curve; tested in A549 cells; further: potency means the concentration at half of the fitted maximal effect; nearly all actives have a fitted effect of over 35% in size
MARV entry inh = Marburg virus entry inhibition | AID 540276 | Marburg virus pseudotyped entry inhibition, cell reporter | Potency, µM (series often up to 37.8 µM), for inactives: top-dose activity change, negative = inhibition, actives largely listed as inhibitors | actives 1.8% (n = 300,000); calls by dose curve; tested in HEK293 cells; further: potency means the concentration at half of the fitted maximal effect
FMDV antiviral = blocks foot and mouth disease virus; FMDV antiviral cell-based qHTS; Potency, µM (series often up to 57.9 µM), for the others: top-dose activity change, negative = inhibition, actives largely listed as inhibitors; actives 1.2% (n = 410,000); calls by dose curve; tested in HEK293T cells; further: read-out not given here; potency means the concentration at half of the fitted maximal effect; nearly all actives have a fitted effect of over 45% in size
VACV Venus inh = inhibitors of vaccinia virus (Venus reporter) | actives 0.46% (n = 330,000) | Vaccinia virus Venus reporter expression, fluorescence | Potency, µM (top dose mostly 36.5 µM), without a hit: at the top dose activity change, negative = inhibition, usual class: inhibitors | AID 720580; calls by dose curve; tested in A549 cells; further: potency means the concentration at half of the fitted maximal effect; nearly all actives have a fitted effect of over 30% in size
* marks the source's active call; other numbers are inactive results; i = inactive; ? = inconclusive; . = not tested or not shown; + = active, no number; ! = a repeat was not active; [ ] = another dose, or the depositor's remark. Compounds with a hit are over-represented: about 6.5% of the library has one in this group of screens. On the % scale 0 is the no-effect control and ±100 the full control effect.

SMILES	HCMV antiviral	LASV entry inh	Vaccinia mCherry	MARV entry inh	FMDV antiviral	VACV Venus inh
C#CCCCO/N=C1\C[C@@H](O)[C@@H](O)[C@@H]2[C@@H]3C(=O)N(C(C)(C)C)C(=O)[C@@H]3CC[C@H]12	.	.	.	12%[14.2 µM]	.	.
O=C(Nc1ccccc1Cl)Nc1cccnc1Cl	-62*	2%[46.1 µM]	i	-18%[46.1 µM]	-16%	-1%
CCOC(=O)OC[C@H]1O[C@H](c2ccc(C(C)=O)cc2)C=C[C@@H]1Oc1ccc(-c2ccccc2)cc1	.	.	.	3%[14.2 µM]	.	.
O=C(Nc1cc(Br)c(O)c(Br)c1)c1cccc(NC(=O)c2ccco2)c1	26	.	.	.	-20%	.
O=C(NNS(=O)(=O)c1ccc2ccccc2c1)C1CCN(Cc2ccccc2)CC1	-107*	10%	-14%	?	-17%	-14%
Cc1sc2nc(CSc3ccccc3)nc(N3CCN(C)CC3)c2c1C	?	?	1%	?	?	-29%
O=C(CNc1cccc2ccccc12)N/N=C/c1ccc([N+](=O)[O-])o1	-95*	?	.	?	0%	.
Cc1c(C(=O)OCC(C)C)[nH]c2c1C(=O)CC(c1ccco1)C2 (stereo unspecified)	-77*	?	?	?	0%	?
COc1cccc(C(=O)Nc2nc(-c3nnn(-c4ccccc4C(F)(F)F)c3C)ns2)c1	-76*	15%[46.1 µM]	-22%	.	-11%	-24%
C=CCN1C(=O)S/C(=C/c2ccc(Sc3nc4ccccc4[nH]3)o2)C1=O	-92*	20µM*	?	?	28µM*	-23%
Cc1cc(Cl)c(C)c(S(=O)(=O)N2CCN(CC(=O)N3CCOCC3)CC2)c1Cl	+	.	.	.	-19%	.
CCOC(=O)C1=CC[C@@H](c2cc(OC)c(OC)c(OC)c2)N(S(=O)(=O)c2ccc(C)cc2)[C@H]1C(=O)OCC	-8	.	?	.	-22%	-14%
C/C(N)=C(/C#N)C(=O)CSc1nnc(COc2ccccc2Cl)o1	2	-1%[46.1 µM]	7.9µM*	1%	29%	?
COc1cccc(CNc2nc3cc(-c4ccc(C)cc4)sc3c(=O)n2C)c1OC	2	.	-13%	.	5%	-23%
CCCNC(=O)N1[C@@H]2Cn3c(cccc3=O)[C@H]1[C@@H](C(=O)OC)[C@@H]2CO	8	.	.	.	.	.
O=C(CSc1nc2ccccc2c(=O)n1-c1ccccc1Cl)NC1CCS(=O)(=O)C1 (stereo unspecified)	-9	.	.	.	-15%	.
CC12CCC(C(=O)N(CCCN3CCN(Cc4ccccc4)CC3)C1=O)C2(C)C (stereo unspecified)	-90*	17%	-2%	?	-21%	1%
COc1cccc(NC(CNS(=O)(=O)c2ccc(Cl)cc2)c2ccccc2)c1 (stereo unspecified)	-100*	?	?	?	-20%	?
Cc1ccc(Cl)cc1-n1ncc2c(N3CCN(Cc4ccccc4)CC3)ncnc21	-35	6%[46.1 µM]	?	.	3.2µM*	-23%
COc1cccc(/C=C2\SC(=O)N(CC(=O)NC3CCS(=O)(=O)C3)C2=O)c1 (stereo unspecified)	0	.	.	.	5%	.
COc1cccc(-c2ccc(O)c(CNCc3cccc4ccccc34)c2)n1	.	.	i	.	-5%	-12%
CCn1ncc(/C=C/C(=O)Nc2c(C)nn(Cc3ccc(Cl)cc3Cl)c2C)c1C	-103*	?	-17%	?	-28%	-28%
Cc1nc(CC(=O)N2CCC(n3c(C4CCC4)nc4cccnc43)CC2)cs1	.	.	0%	.	-18%	-9%
O=C(CC1SC(=Nc2ccccc2)N(CCCO)C1=O)Nc1ccc(Cl)cc1 (stereo unspecified)	.	?	.	?	14µM*	?
COc1cnc(-c2ccccn2)nc1Sc1c(Cl)cccc1Cl	-73*	?	.	?	-18%	.
SMILES	HCMV antiviral	LASV entry inh	Vaccinia mCherry	MARV entry inh	FMDV antiviral	VACV Venus inh
CC[C@@H]1CN2CCc3cc(OC)c(OC)cc3[C@H]2C[C@@H]1C[C@H]1NCCc2cc(OC)c(OC)cc21	.	.	.	0.33µM*	.	.
CC(C)(C)C(=O)Nc1sc2c(c1-c1nc3ccccc3[nH]1)CCCC2	-107*	4%	.	?	-6%	.
CN(C)CCC1(c2ccc(Cl)cc2)Cc2ccccc2C(=O)O1 (stereo unspecified)	.	.	.	.	-8%	.
CCCCc1ccc(C(=O)COC(=O)c2ccc3nc(C)c(C)nc3c2)cc1	.	.	21%	.	.	13%
COCCNC(=S)N/N=C/c1ccc(N2CCOCC2)cc1	-97*	?	-24%	23µM*	-6%	-18%
COc1ccccc1C1CN(Cc2cccn2-c2ncccn2)Cc2ccccc2O1 (stereo unspecified)	.	.	0%	.	-19%	9%
CCCC(=O)NC(C)c1nc2ccccc2n1CC (stereo unspecified)	-3	.	-9%	.	-8%	5%
C[C@]12CCC3C(CC[C@H]4C[C@@H](O)CC[C@]34C)[C@H]1C=CC2=O (stereo partly specified)	0	?	?	?	20µM*	?
COc1ccc(C(Nc2ccccn2)c2ccc3ccc(C)nc3c2O)cc1C (stereo unspecified)	-11	?	-13%	?	-25%	-8%
CCc1ccc(NC(=O)C2(c3ccccc3)CC2(Cl)Cl)cc1 (stereo unspecified)	?	16µM*	.	0%	?	.
CC(C)(C)CC(C)(C)c1ccc(O)c(Cc2ccc(Cl)cc2Cl)c1	-86*	.	?	.	28µM*	?
O=C(CNc1cccc([N+](=O)[O-])c1)N/N=C/c1ccc([N+](=O)[O-])o1	-66*	?	?	?	11%	?
Nc1nc(CN2CCCCCC2)nc(Nc2ccc(F)cc2)n1	10	8%	-8%	4%[46.1 µM]	-6%	0%
CCCN1C(=O)CC[C@@H](S(=O)(=O)c2ccccc2)[C@@H]1c1ccc(OC)cc1	-11	.	.	.	.	.
CCOC(=O)C1(CCc2ccccc2)CCN(Cc2cccc3c2OCO3)CC1	?	?	-21%	13µM*	?	-13%
CN(Cc1ccccc1)C(=O)c1c[nH]c2ccc(S(=O)(=O)Nc3ccccc3F)cc2c1=O	-2	8%[46.1 µM]	-2%	17%[46.1 µM]	13%	-12%
Clc1ccc(CNC2CCCC2)c(Cl)c1	?	-14%	-8%	-13%	.	-8%
Cc1ccc(-c2cc(C(=O)N(C)Cc3cnn(C)c3C)c3cc(Br)ccc3n2)cc1	6	?	-8%	8.9µM*	-8%	-12%
CNC(=O)c1c(NC(=O)c2cc(=O)c3cc(C)c(C)cc3o2)sc2c1CCCC2	19	22%[46.1 µM]	-12%	?	-26%	6%
